According to the supplement of paper PMC10127200:
Where a name gives a salt, the structure may show the parent alone.

Key:
Experiment in all cases: Euclidean distance of Cell Painting phenotypic profile (signed KS, 77 features) to DMSO centroid (dimensionless distance); 5 or 10 uM (library dependent); higher = stronger phenotypic change vs DMSO (phenoactivity)
Settings in all cases: 48 h
[1] = test system: 786-O
Summary of the method: (§1)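 At 10 or 5 uM, as set by the library, and 0.1% DMSO final, compounds were applied for 48 h to five cancer lines and one healthy fibroblast line. Stained cells were imaged confocally at 20X in 9 fields per well, and Harmony extracted 77 features scored as signed Kolmogorov-Smirnov statistics against vehicle wells on the same plate. Profiles underwent plate-position correction, correlation weighting and replicate averaging at the top dose. Phenoactivity is the Euclidean distance from each such profile to the median vehicle profile.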

[2] = test system: A549
Summary of the method: as §1

[3] = test system: DU145
Summary of the method: as §1

[4] = test system: FB
Summary of the method: as §1

[5] = test system: HEPG2
Summary of the method: as §1

[6] = test system: OVCAR4
Summary of the method: as §1

Compound	Euclidean distance [1]	Euclidean distance [2]	Euclidean distance [3]	Euclidean distance [4]	Euclidean distance [5]	Euclidean distance [6]
Cn1nnnc1SCC1=C(C(=O)O)N2C(=O)[C@@H](NC(=O)[C@H](OC=O)c3ccccc3)[C@H]2SC1 [Cefamandole nafate]	1.06	0.559	1.12	0.954	0.484	0.965
Nc1nc2[nH]cnc2c(=S)[nH]1 [Thioguanine]	1.65	2.5	1.48	0.807	3.13	2.12
O=C(O)c1cc(-c2ccccc2)nc2ccccc12 [Cinchophen]	1.16	1.12	1.3	1.12	1.47	0.992
NCCc1c[nH]cn1 [Histamine]	1.05	1.15	1.33	1.24	1.08	1.27
CC(C)C[C@H](NC(=O)[C@@H](NC(=O)c1cccc(-c2ccccc2)n1)[C@@H](C)O)B(O)O	4.27	4.06	4.4	3.55	4.77	5.53
C/C(=C\C(=O)OCCCCCCCCC(=O)O)C[C@@H]1OC[C@H](C[C@@H]2O[C@H]2[C@@H](C)[C@H](C)O)[C@@H](O)[C@H]1O [Mupirocin]	1.8	0.693	0.636	0.92	0.693	1.35
CC1=CC[C@@](O)(C(C)C)CC1 [Terpinen-4-ol]	0.644	0.999	0.827	0.873	0.873	0.882
O=C1c2c(O)cccc2C([C@@H]2O[C@H](CO)[C@@H](O)[C@H](O)[C@H]2O)c2cc(CO)cc(O)c21 (some centres not stated) [Aloin]	1.2	0.555	0.756	0.842	0.479	0.881
COc1ccc(COc2cc3oc(=O)c4cc(C(C)O)ccc4c3cc2OC)cc1 (configuration not stated) [Palomid 529 (P529)]	1.8	1.25	1.29	1.02	1.33	1.06
N=C1CCCN1Cc1[nH]c(=O)[nH]c(=O)c1Cl.O=c1[nH]c(=O)n([C@H]2C[C@H](O)[C@@H](CO)O2)cc1C(F)(F)F	3.51	3.48	3.37	1.25	3	3.04
CCOC(=O)c1ccc(N)cc1 [Benzocaine hydrochloride]	0.675	0.334	0.563	0.896	0.264	0.998
C[C@H](NC(=O)C(=O)Nc1ccccc1C(C)(C)C)C(=O)N[C@@H](CC(=O)O)C(=O)COc1c(F)c(F)cc(F)c1F [Emricasan]	1.44	0.567	0.769	0.936	0.32	0.99
CONC(=O)c1ccccc1Nc1cc(Nc2cc(C)nn2C(C)C)ncc1Cl	1.35	1.28	1.33	2.01	0.825	1.5
CC(C(O)c1ccc(O)cc1)N1CCC(Cc2ccccc2)CC1 (configuration not stated) [Ifenprodil Tartrate]	0.976	0.88	0.955	1.22	0.958	0.965
CCOc1cc([C@@H](CS(C)(=O)=O)N2C(=O)c3cccc(NC(C)=O)c3C2=O)ccc1OC	1.2	0.481	1.78	0.934	0.783	0.611
C[C@H]1O[C@@H](n2cc(F)c(=O)[nH]c2=O)[C@H](O)[C@@H]1O [Doxifluridine]	0.747	1.07	0.886	0.864	2.72	1.03
NC(=O)c1ccc(-c2nc(-c3ccccn3)c(-c3ccc4c(c3)OCO4)[nH]2)cc1	1.59	2.49	1.48	1.91	2.52	2.61
CCC(CC)(NC(=O)C(C)C)C(=O)N[C@@H](CCCN=C(N)N)C(=O)NC1(C(=O)NC(c2ccc(F)cc2)c2ccc(F)cc2)CCCC1	0.761	0.796	1.14	0.736	0.712	0.893
N[C@@H](Cc1cc(I)c(Oc2cc(I)c(O)c(I)c2)c(I)c1)C(=O)O [L-Thyroxine]	1.38	1.12	1.19	0.961	0.718	1.45
COc1ccc(-c2nc3cc(C4=NNC(=O)CC4C)ccc3[nH]2)cc1 (configuration not stated) [Pimobendan]	1.43	1.4	1.01	1.27	1.2	1.02
Cc1cc(-c2ccc(CC(=O)Nc3ccc(-c4cccnc4)cc3)cc2)ccn1	1.31	1.03	0.823	1.02	0.787	1.36
CC(C)n1nc(-c2cc3cc(O)ccc3[nH]2)c2c(N)ncnc21	4.59	3.23	2.64	4.3	3.12	4.61
CCc1cncnc1N1CCN(Cc2nc3ccc(C(F)(F)F)cc3[nH]2)CC1	1.03	0.742	0.956	1.1	0.883	1.13
Cc1cc(C)cc(OCC2CNC(=O)O2)c1 (configuration not stated) [Metaxalone]	0.96	0.856	0.745	0.753	0.417	1.15
Cc1cc(C(=O)NOCCO)c(Nc2ccc(I)cc2F)n(C)c1=O	2.89	2.95	2.82	4.35	1.48	1.72
COc1cc(NS(=O)(=O)c2ccc(N)cc2)ncn1 [Sulfamonomethoxine]	0.83	0.926	0.778	0.916	0.669	1.12
COc1c(C)cnc(Cn2cnc3c(Cl)nc(N)nc32)c1C	3.02	3.08	3.08	3.34	4.24	3.08
